This note sets out measurements from PubChem BioAssay.

Calls of active or inactive are those of the source.

One assay deals with Albumin (Bos taurus) (UniProt P02769). The experiment in a line: compounds binding labelled BSA control protein – biochemical, small-molecule microarray, Alexa647 label, 635/667 nm fluorescence, artefact control for SMM control protein annotation, profiling panel (AID 1118).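 Also: score merges 667 nm emission intensity and signal-to-noise per printed compound spot.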 The conditions noted are these: BSA-A647 binding, fluorescence 635 nm, higher = more signal.
Albumin (Bos taurus), sequence (P02769 whole entry, looked up): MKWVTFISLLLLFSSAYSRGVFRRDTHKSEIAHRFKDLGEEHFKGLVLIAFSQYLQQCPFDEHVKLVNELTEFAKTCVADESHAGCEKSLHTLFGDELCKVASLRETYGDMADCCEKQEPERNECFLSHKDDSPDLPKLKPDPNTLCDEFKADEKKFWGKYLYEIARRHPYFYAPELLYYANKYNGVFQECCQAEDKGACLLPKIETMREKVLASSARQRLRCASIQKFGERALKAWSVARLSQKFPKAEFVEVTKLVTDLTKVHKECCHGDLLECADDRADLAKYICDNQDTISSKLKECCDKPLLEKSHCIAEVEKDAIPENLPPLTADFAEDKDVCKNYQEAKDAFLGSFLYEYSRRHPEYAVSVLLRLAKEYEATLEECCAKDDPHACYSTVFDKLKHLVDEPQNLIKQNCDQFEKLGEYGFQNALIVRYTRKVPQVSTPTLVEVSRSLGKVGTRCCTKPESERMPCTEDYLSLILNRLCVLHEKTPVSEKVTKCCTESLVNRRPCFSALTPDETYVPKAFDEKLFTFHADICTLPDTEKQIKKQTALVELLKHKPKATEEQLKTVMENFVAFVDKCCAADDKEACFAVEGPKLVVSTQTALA
A short description of assay [1]: probe aXIP binding to arrayed compounds – biochemical, NeuroSMM set, 635/667 nm fluorescence, primary screen (AID 1119).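 Also: probe is the protein aXip251-270 applied at 1 µg/mL to compound-printed slides; binding of probe to printed compounds measured as 667 nm fluorescence plus signal to noise.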 The conditions noted are these: small-molecule microarray, higher = more signal, called active from +8 up or from −8 down.
Assay [2] can be described thus: probe aNOTCH3 binding on compound microarray – biochemical, small-molecule microarray, 635/667 nm fluorescence, primary screen (AID 1120).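 Also: probe is a biotin-tagged antibody raised against NOTCH3 rather than NOTCH3 protein; score merges spot fluorescence near 667 nm with spot signal to noise.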 The conditions noted are these: higher = more signal.
Assay [3] is described as follows: probe aNOTCH2 binding on compound microarray – biochemical, small-molecule microarray, 635/667 nm fluorescence, primary screen (AID 1121).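 Also: score merges feature fluorescence read at 667 nm with its signal to noise.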 Particulars: higher = more signal.
Assay [4] has as its target Carbonic anhydrase 2 (Homo sapiens) (UniProt P00918). Kind of assay: compounds binding carbonic anhydrase 2 – biochemical, small-molecule microarray, Alexa647-labelled CAII, profiling panel (AID 1122). Particulars: CAII-A647 binding fluorescence, higher = more signal.
Assay [5] is described as follows: COS7 lysate on small-molecule microarray, probe aHis, 635 nm (AID 1123).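 Also: z-score combines 667nm fluorescence intensity with signal-to-noise per printed compound spot.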 The conditions noted are these: COS7 cell lysate, fluorescence, higher = more signal.
A short description of assay [6]: probe aLAP1 signal on lysate-treated microarray – cell lysate, small-molecule microarray, COS7 lysate, primary screen (AID 1124).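 Also: lysate comes from COS7 cells expressing LAP1 and is applied at 0.3 µg/mL; score merges spot fluorescence near 667 nm with signal-to-noise over triplicate slides.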 Particulars: probe aLAP1, fluorescence, higher = more signal.
A further assay relates to Sam68 (KHDRBS1). The experiment in a line: compounds binding KHDRBS1 protein – biochemical, small-molecule microarray, 635 nm fluorescence, primary screen (AID 1125).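 Also: score merges 667 nm channel intensity with signal to noise over triplicate slides.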 The conditions noted are these: higher = more signal.
The subject of assay [7] is Chordin-like protein 2 (CHRDL2). The experiment in a line: compounds binding chordin-like 2 – biochemical, small-molecule microarray, 635 nm fluorescence, primary screen (AID 1126).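 Also: printed compound slides probed with Chrdl2 protein at 4 µg/mL for 1 h at 4 C; score merges 667 nm emission intensity with signal to noise over three replicate slides.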 The conditions noted are these: fluorescence 635 nm, higher = more signal.
In assay [8] the target is Concanavalin-A (Canavalia ensiformis) (UniProt P02866). The experiment in a line: compounds binding concanavalin A lectin – biochemical, small-molecule microarray, Alexa647 label, 635 nm, artefact control for SMM control protein annotation, primary screen (AID 1127).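 Also: z combines 667 nm emission intensity with signal-to-noise across three replicate slides.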 The conditions noted are these: ConA-A647 binding fluorescence, higher = more signal.
Concanavalin-A (Canavalia ensiformis), sequence (P02866 whole entry, looked up): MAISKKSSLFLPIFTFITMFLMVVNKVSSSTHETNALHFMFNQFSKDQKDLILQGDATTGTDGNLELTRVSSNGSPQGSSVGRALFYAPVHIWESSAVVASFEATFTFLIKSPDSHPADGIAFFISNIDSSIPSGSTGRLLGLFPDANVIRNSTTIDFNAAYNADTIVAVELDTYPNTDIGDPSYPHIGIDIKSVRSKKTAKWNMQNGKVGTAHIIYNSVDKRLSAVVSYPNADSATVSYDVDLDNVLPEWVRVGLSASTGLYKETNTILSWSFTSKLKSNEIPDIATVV

As for `COc1ccc(NC(=O)O[C@H]2[C@H](OC(=O)Nc3ccccc3)[C@H](OC(=O)Nc3ccccc3)[C@@H](OC)O[C@@H]2CO)cc1`, the composite z-score came out at 0.693 with Albumin (Bos taurus); 0.861 in [2]; 0.28 in [3]; 0.703 in [4]; 2.87 in [5]; 0.197 in assay [6]. In addition, the composite z-score with Sam68 (KHDRBS1) was determined as 1.31; in [7], 0.181; in [8] it was 0.946. In assay [1], the composite Z-score was 1.58 (inactive).
Take `COC(=O)[C@@]1(Cc2ccccc2)[C@H]2c3cc(C(=O)N(C)C)n(Cc4c(CO)[nH]cc(C)c4=O)c3C[C@H]2CN1C(=O)c1ccccc1`: the composite z-score with Albumin (Bos taurus) is 0.96; in assay [2], 0.163; in [3], -0.0351; in assay [4], 0.777; in assay [5], 1.35; in assay [6] it was -0.056. Further, the composite z-score was 0.432 with Sam68 (KHDRBS1), -0.26 in assay [7] and 0.295 in assay [8]. Moreover, the composite Z-score in assay [1] was 0.546 (inactive).
Turning to `CO[C@H]1O[C@H](CO)[C@@H](OC(=O)Nc2ccc3c(c2)OCO3)[C@H](OC(=O)c2cc3ccccc3[nH]2)[C@H]1OC(=O)c1cc2ccccc2[nH]1`, the composite z-score is 0.429 with Albumin (Bos taurus); -0.0932 in assay [2]; -0.0875 in assay [3]; 0.402 in assay [4]; -0.0481 in [5]; 0.0757 in assay [6]. Further, the composite z-score is 0.12 with Sam68 (KHDRBS1), 0.725 in assay [7] and -0.391 in [8]. Also, the composite Z-score in [1] was 0.993 (inactive).
Take `CN(C)CCCNC(=O)[C@@]1(C)c2ccccc2C(=O)N(Cc2ccccc2)[C@H]1c1ccc(CO)cc1`: the composite z-score was -1.05 with Albumin (Bos taurus); -0.264 in assay [2]; -0.236 in [3]; 0.704 in assay [4]; -0.358 in assay [5]; -0.39 in assay [6]. The composite z-score was -0.0419 in the assay with Sam68 (KHDRBS1), -0.19 in assay [7] and -0.371 in assay [8]. The composite Z-score in [1] was -0.194 (inactive).
For `C=CCC(OC(C)=O)[C@@H]1[C@@H](N(Cc2ccc(-c3cccc(C(F)(F)F)c3)o2)C(=O)c2ccc(C)cc2)c2cc(OCCCO)ccc2N1C(=O)c1ccc2ccccc2c1` (stereo not given in full), the composite z-score is 0.149 in the assay with Albumin (Bos taurus); -0.0377 in assay [2]; -0.14 in assay [3]; 0.151 in assay [4]; 0.387 in assay [5]; -0.0397 in assay [6]. For the same compound, the figures for the composite z-score (with Sam68 (KHDRBS1); in [7]; in assay [8]) were -0.285, 0.287 and 0.0961, respectively. In addition, in assay [1], the composite Z-score was -0.0045 (inactive).
On to `CCOC(=O)C[C@H]1[C@H](OC(=O)c2cc3ccccc3oc2=O)[C@@H](NC(=O)Cc2ccc(OC)cc2)c2cc(OCCCO)ccc2N1C(=O)c1ccc2ccccc2n1`, for which the composite z-score with Albumin (Bos taurus) is -0.116; in assay [2], -0.152; in [3], -0.0666; in assay [4], 0.353; in assay [5], 0.303; in assay [6], 0.096. The composite z-score in the assay on Sam68 (KHDRBS1) worked out at 0.206; in assay [7] it was 0.583; in assay [8] it was 0.0304. In addition, in assay [1], the composite Z-score is -0.431 (inactive).
For `COc1ccc([Si](C)(C)[C@H]2[C@H](CC(=O)N(CCO)Cc3ccccc3)O[C@@]3(C(=O)N(Cc4cccc(N5CCOC5=O)c4)c4ccccc43)[C@@H]2C)cc1`, the composite z-score with Albumin (Bos taurus) was -0.255; in assay [2] it was -0.0288; in [3], -0.104; in assay [4], 0.591; in [5] it was 1.1; in assay [6], 0.735. Moreover, the composite z-score was determined as 1.3 in the assay on Sam68 (KHDRBS1), 0.623 in [7] and 0.995 in assay [8]. Moreover, the composite Z-score in assay [1] was 0.897 (inactive).
As for `CC(C)(C)OC(=O)CC[C@]1(C(=O)NCc2ccccc2)N=C(c2ccc(OCCCO)cc2)O[C@H]1c1ccccc1CN=[N+]=[N-]`, the composite z-score in the assay with Albumin (Bos taurus) is 0.75; in assay [2], 0.526; in [3], -0.127; in [4], 0.68; in [5] it was 2.45; in assay [6], 0.583. The composite z-score was 1.3 in the assay with Sam68 (KHDRBS1), -0.0873 in [7] and 0.769 in assay [8]. In addition, the composite Z-score in assay [1] was -1 (inactive).
For `O=C(NCC(F)(F)F)[C@@H]1c2ccccc2C(=O)N(Cc2ccccc2C(F)(F)F)[C@H]1c1ccc(CO)cc1`, the composite z-score was 0.0104 with Albumin (Bos taurus); -0.0824 in [2]; 0.0667 in assay [3]; 0.758 in assay [4]; 0.891 in assay [5]; 0.234 in assay [6]. Also, the composite z-score in the assay with Sam68 (KHDRBS1) is 0.163; in [7], -0.572; in assay [8], -0.104. For the same compound, the composite Z-score in assay [1] is 1.89 (inactive).
As to `[N-]=[N+]=Nc1ccccc1C[C@]1(C(N)=O)N=C(c2ccc(OCCCO)cc2)O[C@H]1c1ccccc1N=[N+]=[N-]`, the composite z-score is 0.92 with Albumin (Bos taurus); 0.231 in assay [2]; -0.0091 in assay [3]; 0.672 in assay [4]; 0.0754 in [5]; 0.193 in assay [6]. In addition, the composite z-score in the assay with Sam68 (KHDRBS1) was 1.31; in assay [7], -0.321; in assay [8] it was 1.12. For the same compound, the composite Z-score in assay [1] is -0.199 (inactive).
As for `COC(=O)[C@@]1(Cc2ccccc2N=[N+]=[N-])N=C(c2ccc(OCCCO)cc2)O[C@H]1c1ccccc1N=[N+]=[N-]`, the composite z-score with Albumin (Bos taurus) is -0.908; in assay [2], 0.149; in [3], 0.0977; in assay [4], 0.355; in [5], 1.44; in assay [6], 0.494. Further, the composite z-score with Sam68 (KHDRBS1) was found to be 0.996; in assay [7], 0.456; in assay [8], 0.851. In addition, in [1], the composite Z-score is 0.332 (inactive).
With `COc1ccccc1CN1C(=O)c2ccccc2[C@@]2(Cc3ccccc3N(CC(F)(F)F)C2=O)[C@@H]1c1ccc(CO)cc1`, the composite z-score was -0.826 with Albumin (Bos taurus); -0.251 in assay [2]; 0.156 in assay [3]; 0.757 in assay [4]; 0.384 in assay [5]; 2.4 in [6]. Also, the composite z-score is 0.707 in the assay with Sam68 (KHDRBS1), 1.03 in assay [7] and 0.331 in assay [8]. Also, the composite Z-score in assay [1] was -0.137 (inactive).
As for `COCCOC(=O)N1C(=O)[C@@]2(c3cc(C#Cc4ccc(OC)cc4)ccc31)[C@H](c1ccc(O)cc1)N1[C@H](c3ccccc3)[C@H](c3ccccc3)OC(=O)[C@H]1[C@@H]2C(=O)N1CCCCCCC1`, the composite z-score is 0.802 with Albumin (Bos taurus); 0.7 in assay [2]; -0.131 in [3]; 0.466 in assay [4]; 2.11 in assay [5]; 0.575 in assay [6]. In addition, the composite z-score with Sam68 (KHDRBS1) is 0.722; in [7], -0.508; in [8] it was 0.498. For the same compound, the composite Z-score in assay [1] is -0.182 (inactive).
In the case of `COCCOC(=O)N1C(=O)[C@@]2(c3cc(C#CC4=CCCCC4)ccc31)[C@H](c1ccc(O)cc1)N1[C@H](c3ccccc3)[C@H](c3ccccc3)OC(=O)[C@H]1[C@@H]2C(=O)N1CCN(c2ncccn2)CC1`, the composite z-score with Albumin (Bos taurus) was -1.34; in assay [2], -0.345; in assay [3] it was -0.156; in assay [4], -0.391; in [5], -0.147; in assay [6] it was 0.601. For the same compound, the composite z-score in the assay on Sam68 (KHDRBS1) was -0.535; in assay [7] it was -1.21; in assay [8] it was -0.217. Besides, the composite Z-score in assay [1] was -0.551 (inactive).
For the compound `[N-]=[N+]=NCc1ccccc1C[C@]1(C(N)=O)N=C(c2ccc(OCCCO)cc2)O[C@H]1c1ccccc1`, the composite z-score with Albumin (Bos taurus) was 0.96; in assay [2] it was 0.073; in [3] it was -0.1; in assay [4] it was 0.82; in assay [5], 2.67; in assay [6] it was 0.525. Besides, the composite z-score was 0.976 in the assay with Sam68 (KHDRBS1), -1.03 in assay [7] and 0.533 in [8]. Moreover, in [1], the composite Z-score was -0.524 (inactive).
